# Assay results as given in the supplement of paper PMC8728848.
# This is one part of a sample in which the strongest signals are shown more often than they occur.
# B1: Gal 7 (Homo sapiens) (protein)
# chain: MSNVPHKSSLPEGIRPGTVLRIRGLVPPNASRFHVNLLCGEEGGSDAALHFNPRLDTSEVVFNSKEGGSWGREESGPGVPFGRGQPFEVLIIASDDGFKAVVGDAQYHHFRHRLPLARVRLVEVGGDVQLDSVRIF
# Assays:
# Experiment in all cases: glycan array binding signal (z-score within array); higher = stronger binding
# Conditions in all cases: glycan notation: IUPAC condensed, linker removed; mutation: R74S
# [1] = molecular target: Gal(b1-4)GlcNAc(b1-3)Gal(b1-4)GlcNAc(b1-3)Gal(b1-4)GlcNAc(b1-3)Gal(b1-4)GlcNAc(b1-2)Man(a1-3)[Gal(b1-4)GlcNAc(b1-3)Gal(b1-4)GlcNAc(b1-3)Gal(b1-4)GlcNAc(b1-3)Gal(b1-4)GlcNAc(b1-2)Man(a1-6)]Man(b1-4)GlcNAc(b1-4)[Fuc(a1-6)]GlcNAc
# Outline: (§1)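 The Consortium for Functional Glycomics database supplied 3228 glycan arrays, of which those lacking an available protein sequence were dropped. The binding signal, a within-array Z-score, was averaged across arrays of the same protein sequence and across linkers. Negative scores can be read as non-binding.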
# [2] = molecular target: Gal(b1-4)GlcNAc(b1-3)Gal(b1-4)GlcNAc(b1-3)Gal(b1-4)GlcNAc(b1-3)Gal(b1-4)GlcNAc(b1-2)[Gal(b1-4)GlcNAc(b1-3)Gal(b1-4)GlcNAc(b1-3)Gal(b1-4)GlcNAc(b1-3)Gal(b1-4)GlcNAc(b1-6)]Man(a1-6)[Gal(b1-4)GlcNAc(b1-3)Gal(b1-4)GlcNAc(b1-3)Gal(b1-4)GlcNAc(b1-3)Gal(b1-4)GlcNAc(b1-2)Man(a1-3)]Man(b1-4)GlcNAc(b1-4)[Fuc(a1-6)]GlcNAc
# Outline: as §1
# [3] = molecular target: Gal(b1-4)GlcNAc(b1-3)Gal(b1-4)GlcNAc(b1-3)Gal(b1-4)GlcNAc(b1-3)Gal(b1-4)GlcNAc(b1-3)Gal(b1-4)GlcNAc(b1-2)Man(a1-3)[Gal(b1-4)GlcNAc(b1-3)Gal(b1-4)GlcNAc(b1-3)Gal(b1-4)GlcNAc(b1-3)Gal(b1-4)GlcNAc(b1-3)Gal(b1-4)GlcNAc(b1-2)Man(a1-6)]Man(b1-4)GlcNAc(b1-4)GlcNAc
# Outline: as §1
# [4] = molecular target: Gal(b1-4)GlcNAc(b1-3)Gal(b1-4)GlcNAc(b1-3)Gal(b1-4)GlcNAc(b1-3)Gal(b1-4)GlcNAc(b1-3)Gal(b1-4)GlcNAc(b1-2)Man(a1-3)[Gal(b1-4)GlcNAc(b1-3)Gal(b1-4)GlcNAc(b1-3)Gal(b1-4)GlcNAc(b1-3)Gal(b1-4)GlcNAc(b1-3)Gal(b1-4)GlcNAc(b1-2)Man(a1-6)]Man(b1-4)GlcNAc(b1-4)[Fuc(a1-6)]GlcNAc
# Outline: as §1
# [5] = molecular target: Gal(b1-4)GlcNAc(b1-3)Gal(b1-4)GlcNAc(b1-3)Gal(b1-4)GlcNAc(b1-3)Gal(b1-4)GlcNAc(b1-3)Gal(b1-4)GlcNAc(b1-2)[Gal(b1-4)GlcNAc(b1-3)Gal(b1-4)GlcNAc(b1-3)Gal(b1-4)GlcNAc(b1-3)Gal(b1-4)GlcNAc(b1-3)Gal(b1-4)GlcNAc(b1-6)]Man(a1-6)[Gal(b1-4)GlcNAc(b1-3)Gal(b1-4)GlcNAc(b1-3)Gal(b1-4)GlcNAc(b1-3)Gal(b1-4)GlcNAc(b1-3)Gal(b1-4)GlcNAc(b1-2)Man(a1-3)]Man(b1-4)GlcNAc(b1-4)[Fuc(a1-6)]GlcNAc
# Outline: as §1
# [6] = molecular target: GalNAc(b1-3)Gal(a1-4)Gal(b1-4)GlcNAc(b1-3)Gal(b1-4)Glc
# Outline: as §1
# [7] = molecular target: GalNAc(b1-3)Gal(a1-6)Gal(b1-4)Glc
# Outline: as §1
# [8] = molecular target: GalNAc(b1-4)GlcNAc(b1-3)GalNAc(b1-4)GlcNAc
# Outline: as §1
# GlcNAc(b1-3)Fuc = molecular target: GlcNAc(b1-3)Fuc
# Outline: as §1
# [9] = molecular target: GlcNAc(b1-3)Gal(b1-4)GlcNAc(b1-3)Gal(b1-4)GlcNAc(b1-3)Gal(b1-4)GlcNAc(b1-2)Man(a1-3)[GlcNAc(b1-3)Gal(b1-4)GlcNAc(b1-3)Gal(b1-4)GlcNAc(b1-3)Gal(b1-4)GlcNAc(b1-2)Man(a1-6)]Man(b1-4)GlcNAc(b1-4)[Fuc(a1-6)]GlcNAc
# Outline: as §1
# [10] = molecular target: GlcNAc(b1-3)Gal(b1-4)GlcNAc(b1-3)Gal(b1-4)GlcNAc(b1-3)Gal(b1-4)GlcNAc(b1-3)Gal(b1-4)GlcNAc(b1-2)Man(a1-3)[GlcNAc(b1-3)Gal(b1-4)GlcNAc(b1-3)Gal(b1-4)GlcNAc(b1-3)Gal(b1-4)GlcNAc(b1-3)Gal(b1-4)GlcNAc(b1-2)Man(a1-6)]Man(b1-4)GlcNAc(b1-4)[Fuc(a1-6)]GlcNAc
# Outline: as §1
# [11] = molecular target: GlcNAc(b1-3)[GlcNAc(b1-6)]Gal(b1-4)GlcNAc
# Outline: as §1
# GlcNAc(b1-4)GlcNAc = molecular target: GlcNAc(b1-4)GlcNAc
# Outline: as §1
# [12] = molecular target: GlcNAc(b1-4)GlcNAc(b1-4)GlcNAc(b1-4)GlcNAc(b1-4)GlcNAc
# Outline: as §1
# [13] = molecular target: Man(a1-2)Man(a1-6)[Man(a1-3)]Man(a1-6)[Man(a1-2)Man(a1-2)Man(a1-3)]Man
# Outline: as §1
# [14] = molecular target: Neu5Ac(a2-3)Gal(b1-3)GalNAc(b1-4)[Neu5Ac(a2-3)]Gal(b1-4)Glc
# Outline: as §1
# [15] = molecular target: Neu5Ac(a2-3)Gal(b1-3)GlcNAc(b1-3)GalNAc
# Outline: as §1
# [16] = molecular target: Neu5Ac(a2-3)Gal(b1-3)[GlcNAc(b1-6)]GalNAc
# Outline: as §1
# [17] = molecular target: Neu5Ac(a2-3)Gal(b1-4)GlcNAc
# Outline: as §1
# [18] = molecular target: Neu5Ac(a2-3)Gal(b1-4)GlcNAc(b1-2)Man
# Outline: as §1
# [19] = molecular target: Neu5Ac(a2-3)Gal(b1-4)GlcNAc(b1-2)Man(a1-3)[GlcNAc(b1-4)][Neu5Ac(a2-3)Gal(b1-4)GlcNAc(b1-2)Man(a1-6)]Man(b1-4)GlcNAc(b1-4)GlcNAc
# Outline: as §1
# [20] = molecular target: Neu5Ac(a2-6)Gal(b1-4)GlcNAc(b1-2)Man(a1-3)[Man(a1-6)]Man(b1-4)GlcNAc(b1-4)GlcNAc
# Outline: as §1
# [21] = molecular target: Neu5Ac(a2-6)Gal(b1-4)GlcNAc(b1-2)[Neu5Ac(a2-6)Gal(b1-4)GlcNAc(b1-4)]Man(a1-3)[GlcNAc(b1-4)][Neu5Ac(a2-6)Gal(b1-4)GlcNAc(b1-2)[Neu5Ac(a2-6)Gal(b1-4)GlcNAc(b1-6)]Man(a1-6)]Man(b1-4)GlcNAc(b1-4)GlcNAc
# Outline: as §1
# [22] = molecular target: Neu5Gc(a2-3)Gal(b1-4)GlcNAc(b1-3)Gal(b1-4)GlcNAc(b1-2)Man(a1-3)[Neu5Gc(a2-3)Gal(b1-4)GlcNAc(b1-3)Gal(b1-4)GlcNAc(b1-2)Man(a1-6)]Man(b1-4)GlcNAc(b1-4)GlcNAc
# Outline: as §1
# [23] = molecular target: Neu5Gc(a2-3)Gal(b1-4)[Fuc(a1-3)]GlcNAc
# Outline: as §1
binder,measurement,setting,value
B1,glycan array binding signal (z-score),[1],4.17
same,glycan array binding signal (z-score),[2],4.03
same,glycan array binding signal (z-score),[3],7.44
same,glycan array binding signal (z-score),[4],4.13
same,glycan array binding signal (z-score),[5],4.35
same,glycan array binding signal (z-score),[6],-0.451
same,glycan array binding signal (z-score),[7],-0.396
same,glycan array binding signal (z-score),[8],0.573
same,glycan array binding signal (z-score),GlcNAc(b1-3)Fuc,0.85
same,glycan array binding signal (z-score),[9],4.14
same,glycan array binding signal (z-score),[10],2.87
same,glycan array binding signal (z-score),[11],-0.632
same,glycan array binding signal (z-score),GlcNAc(b1-4)GlcNAc,-0.382
same,glycan array binding signal (z-score),[12],-0.329
same,glycan array binding signal (z-score),[13],-0.26
same,glycan array binding signal (z-score),[14],-0.265
same,glycan array binding signal (z-score),[15],-0.585
same,glycan array binding signal (z-score),[16],-0.436
same,glycan array binding signal (z-score),[17],-0.58
same,glycan array binding signal (z-score),[18],0.603
same,glycan array binding signal (z-score),[19],-0.325
same,glycan array binding signal (z-score),[20],-0.264
same,glycan array binding signal (z-score),[21],-0.265
same,glycan array binding signal (z-score),[22],1.39
same,glycan array binding signal (z-score),[23],-0.084
